Values joined by “and” are separate entries in the source; they are usually repeats but may differ in a detail not shown here. Equal entries are not always repeated. Results filed as inconclusive are left out. Values without a mark were called inactive. Active and inactive are the calls of the source. Calls come from the whole dose curve.
target: Beta-2 adrenergic receptor (Homo sapiens) (UniProt P07550); experiment: Adrenergic beta2 receptor (ADRB2) small molecule agonists, cell-based qHTS assay (AID 1963593); conditions: CHO-ADRB2 cells, cAMP HTRF, 30 min; series mostly up to 92.4 µM; activation: at the top concentration
Sequence (P07550 whole entry, looked up): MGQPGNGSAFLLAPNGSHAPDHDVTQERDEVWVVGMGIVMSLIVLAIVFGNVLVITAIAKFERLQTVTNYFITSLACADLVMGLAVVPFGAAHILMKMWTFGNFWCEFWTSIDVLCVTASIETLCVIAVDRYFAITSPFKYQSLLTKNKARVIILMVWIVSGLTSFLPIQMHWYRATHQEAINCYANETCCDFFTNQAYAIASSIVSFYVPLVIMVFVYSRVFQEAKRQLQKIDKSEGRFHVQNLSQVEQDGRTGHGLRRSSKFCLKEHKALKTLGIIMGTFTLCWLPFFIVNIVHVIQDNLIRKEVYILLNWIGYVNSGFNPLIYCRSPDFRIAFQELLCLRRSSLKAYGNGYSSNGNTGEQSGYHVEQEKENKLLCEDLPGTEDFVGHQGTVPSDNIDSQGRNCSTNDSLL
Source text: National Center for Advancing Translational Sciences [NCATS]
Division of Preclinical Innovation [DPI]
U.S. Environmental Protection Agency [EPA]
National Institutes of Environmental Health Sciences [NIEHS]
National Toxicology Program [NTP]
U.S. Food and Drug Administration [FDA]
Beta adrenergic receptors (Beta-ARs) belong to the G-protein coupled receptor (GPCR) superfamily, includes three subtypes - beta1, beta2, and beta3. Beta1-AR is the predominant receptor subtype expressed in the heart, and beta2-AR is expressed in the kidney, lung, blood vessel and in the heart, and beta3 is found in the adipocytes. Beta1 and 2 ARs couple to Gs protein and elevate cyclic adenosine mono phosphate (cAMP), which activates protein kinase A and leads to the downstream signaling responsible for the physiological actions. Beta-AR agonists or antagonists are the most prescribed therapeutic agents for heart failure and asthma, and these were one of the first target receptors for the rational drug design. Tox21 10K compound library was screened using the cAMP-Gs dynamic assay (Cisbio Bioassays, Shelton, CT) to identify agonists/antagonists of the Gs-coupled human adrenergic, beta2 receptor (ADRB2) in the CHO-ADRB2 cell line (Codex BioSolutions, Inc. Gaithersburg, MD), which stably over-expresses ADRB2. The principle of cAMP-Gs dynamic assay is based on HTRF technology, which facilitates the fluorescence resonance energy transfer (FRET) between donor Europium cryptate and acceptor d2-labeled cAMP. The cAMP generated within cells competes with the red acceptor, d2-labled cAMP, for binding to the monoclonal anti-cAMP-cryptate (Europium donor). An increase in intracellular cAMP leads to the disruption of FRET signal, and the signal is inversely proportional to the cAMP concentration. Isoproterenol HCl (Sigma-Aldrich, St. Louis, MO) was used as a positive control in the screening.
Tox21 Assay Protocol Summary:
CHO-ADRB2 cells were dispensed at 1,000/well in 4uL assay medium into white/solid 1536-well plates (Greiner Bio-One North America Inc., Monroe, NC) using a Multidrop Combi dispenser (ThermoFisher Scientific, Waltham, MA). The assay plates were incubated at 37C and 5% CO2 for an overnight (18-20hr). Then positive control and test compounds dissolved in DMSO were transferred to the assay plates at 23nL using a Pintool station (Wako, San Diego, CA). Following the compound and positive control transfer, 1uL stimulation mix containing 100uM IBMX and 25uM Ro-20-1724 was added to each well of the assay plates using BioRAPTR Flying Reagent Dispenser (FRD, Beckman Coulter, Brea, CA). The assay plates were incubated at room temperature for 0.5hr. Then 2.5ul each d2-labled cAMP and anti-cAMP-cryptate solutions were added separately to each well of the assay plates using an FRD and the assay plates were incubated at room temperature for 1hr.
% is set by controls: 0 for no effect and ±100 for the full control effect; potency is the fitted concentration of half-maximal effect.

Structure (SMILES)	activation	Potency
CCOC(=O)c1cc(=O)c2c(OCC(COc3cccc4oc(C(=O)OCC)cc(=O)c34)OC(=O)[C@@H](N)CCCCN)cccc2o1	-43.7% [at 42.5 µM]	
C=CC(O)CCCCC (stereo not given)	1.84%	
Nc1nc(=O)n([C@@H]2O[C@H](CO)[C@@H](O)[C@@H]2F)cc1I	3.93% [at 42.5 µM]	
CCCCCCCCSCCO	14.6%	
C=CC(=O)OCC(CO)(COC(=O)C=C)COC(=O)C=C		6.88 µM (active) and 19.3 µM (active)
N=C(N=C(N)N)N1CCOCC1	8.67% [at 42.5 µM]	
CCC(OCCCOC)OC(C)=O (stereo not given)	6.3%	
CC(=O)/C=C/C1C(C)=CCC(C)C1(C)C (stereo not given)	2.2%	
CC/C=C\C/C=C\C/C=C\CCCCCCCC(=O)O		inactive
CCCCC(C)C(=O)O (stereo not given)	11.1%	
OCCCCl	8.4%	
O=C(O)c1cc(=O)[nH]c(=O)[nH]1		inactive
Oc1ccc(/C=C/c2cc(O)cc(O)c2)cc1		inactive
COc1ccc(OC)c(C(O)CNC(=O)CN)c1 (stereo not given)	-14% [at 42.5 µM]	
N=C(N)c1ccccc1	1.58%	
C=CC(=O)CCCCC	18.9%	
Cc1ccccc1C(N)=O	-0.17%	
CCCCC(CC)CCC(CC(C)C)OS(=O)(=O)O (stereo not given)	1.06%	
Cc1ccc(-c2ccccc2C#N)cc1	10.8% [at 42.5 µM]	
Cc1cncc(C)c1	4.42%	

Structure (SMILES)	activation	Potency
OCCC(F)(F)C(F)(F)C(F)(F)C(F)(F)C(F)(F)C(F)(F)F	2.25%	
NC(=S)N/N=C/c1cccnc1	-11.7% [at 42.5 µM]	
CC(C)=C1CC[C@@H](C)CC1=O	-16.2%	
Cc1ccc(S(=O)(=O)NC(=O)NC2CCCCCCC2)cc1	-25.6% [at 42.5 µM]	
O=c1[nH][nH]c(=O)c2cc([N+](=O)[O-])ccc12	0.933%	
C=C(C)C(=O)OCCCCCCOC(=O)C(=C)C	-34%	
N=c1nc(N2CCCCC2)cc(N)n1O	9.26% [at 42.5 µM]	
CCCCC(CC)COCCO (stereo not given)	1.11%	
CC/C=C/CCO	0.937%	
c1coc(CNc2ncnc3nc[nH]c23)c1	-19.2%	
c1ccsc1	4.28%	
C=C(C)C(=O)OCCC(F)(F)C(F)(F)C(F)(F)C(F)(F)C(F)(F)C(F)(F)F	-9.54%	
CCOC(=O)c1cccc(N)c1	-32% [at 42.5 µM]	
CCCCCCCC(=O)N(C)C	-1.63%	
CC(=O)c1ccc2c(c1)CCCC2	9.09%	
CC(=O)CC(C)(C)C1CCCCC1	0.197%	
O=C1OC(=O)c2ccc3c4c(ccc1c24)C(=O)OC3=O	-18.1%	
CCOC(=O)NCCC[Si](OCC)(OCC)OCC	11.5%	
CC[C@H](c1ccc(O)cc1)[C@@H](CC)c1ccc(O)cc1	-29.8% [at 42.5 µM]	
NS(=O)(=O)c1ccccc1Cl	-0.342%	

— PubChem BioAssay (Tox21)
